Bioassay records: PubChem, National Center for Advancing Translational Sciences (NCATS)
USP2a inh: USP2a (human) protease inhibition; O75604; USP2 core, Ub-CHOP2 coupled fluorogenic reporter, 485/531; Potency, µM (highest dose often 38.3 µM), actives largely listed as inhibitors; 330,000 compounds, 0.01% hits; AID 463254
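Cell-free coupled assay: 10nM USP2 core preincubated 30min RT with compound in Tris-HCl pH 8.0/CaCl2/CHAPS buffer, then 25nM Ub-CHOP2 and 25nM reporter substrate; fluorescence (Ex 485/Em 531) read after 60min RT, normalized to NEM inhibition, concentration-response curves fitted.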
S-ASM inh: blocks human secretory acid sphingomyelinase; Potency, µM (series often up to 57.5 µM), usual class: inhibitors; placental ASM, HMU-PC fluorogenic substrate, 60 min; 340,000 compounds, 0.006% hits; P17405
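Steps: dispense placental human ASM, pin compound, wait 10 min at room temperature, add HMU-PC0 substrate at 9 uM final, incubate 60 min at 37 °C, add stop solution raising pH to 10, read fluorescence.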
CCT chaperon mod: cytosolic chaperonin activity modulation; 360,000 compounds, 0.3% hits; activity change, % (no concentration beside the values), hits read low; purified chaperonin ATPase assay, HTRF ADP detection, 30 min; in the data active means activity change below about -30%
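Nucleotide hydrolysis assay: TRiC at 20–40 nM final (set by batch activity) with 10 uM ATP, 30 min at 37 °C, in presence of 76 uM compound. Detection by competitive ADP HTRF, 30 min ambient.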
MmCpn inh: M. maripaludis TRiC chaperonin inhibition; purified Mm-Cpn ATPase, ADP Transcreener TR-FRET; Potency, µM (series often up to 76.9 µM), most hits filed as inhibitors; 330,000 compounds, 0.031% hits; AID 504842; further: nearly all actives have a fitted effect of over 80% in size
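Reaction buffer contained 30 mM Tris pH 7.4, 100 mM KCl, 5 mM MgCl2 and 1 mM DTT. Mm-CPN (25 nM final) hydrolysed 10 uM ATP over 30 min at 37°C; ADP was read by HTRF.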
Hits are given with their value; i = inactive; ? = inconclusive; nt = not tested or not shown. The list is not random: actives were taken first. Their share in the collection is about 0.3%. Unless noted, the call rests on the fitted dose curve; in most records, active means well fitted curve in the direction sought with a large enough effect; inconclusive means small, poorly fitted or top-dose-only effect, or another doubt; inactive means no such curve, though single readings can be large; an effect the other way counts as inactive or inconclusive.

SMILES | USP2a inh | S-ASM inh | CCT chaperon mod | MmCpn inh
C=CC1CN2CCC1CC2C(OC(C)=O)c1ccnc2ccc(OC)cc12 (configuration not stated) | i | i | i | i
O=C(c1cc(-c2ccc(Cl)cc2)n(-c2ccc(Cl)cc2Cl)n1)N1CCOCC1 | i | 28µM | i | i
Nc1ccc(-c2ccccc2)cc1 | nt | i | -52 | nt
Nc1ccc2ccccc2c1 | nt | i | i | nt
N/C(=N/[N+](=O)[O-])N1CCN(C(=O)Oc2ccc([N+](=O)[O-])cc2)CC1 | i | i | i | ?
C=CCn1c(O)c(C(CC)=Nc2ccccc2NC(C)=O)c(=O)[nH]c1=O | i | i | i | i
C=Cn1ccnc1P(=S)(c1nccn1C=C)C1CCCCC1 | i | i | -77 | i
O=[N+]([O-])c1ccc2c(c1)C(c1ccccc1)=NCCN2 | i | i | i | i
COC(=O)C1=C(c2ccc(-c3ccccc3)c(F)c2)C[C@@H]2CC[C@H]1N2C(=O)N1CCCC1 | i | i | -33 | i
O=C(c1cc([N+](=O)[O-])ccc1N1CCNCC1)N1CCOCC1 | i | i | i | i
O=C(c1cn(Cc2ccccc2F)c2ncccc12)C(F)(F)F | i | i | -36 | i
COC(=O)C1=C(c2ccc(-c3ccccc3)c(F)c2)C[C@@H]2CC[C@H]1N2C(=O)N1CCCCC1 | i | i | i | i
COc1ccc(O)c(CN2CCCC(C(=O)c3ccccc3SC)C2)c1 (configuration not stated) | i | i | -45 | i
COc1ccc(-n2c(SCCN(C)C)nc3ccccc3c2=O)cc1 | i | i | -113 | i
